# From PubChem BioAssay (EPA / NIEHS)
# Inconclusive results are not listed. Calls of active or inactive are those of the source. How the source made its calls: active means hit-call score of the fitted dose curve at least 0.9, where 1 is the maximum; inconclusive means response in the unintended direction; inactive means score below 0.9.
# Read-out: glucuronosyltransferase (UGT1A1), UGT1A1 (gene 54658)
# Assay: CLD_UGT1A1_24hr: CellzDirect (CLD) Gene Expression Assay for glucuronosyltransferase (UGT1A1) at 24 hours (AID 2283696)
# Procedure: CLD_24hr is a cell-based, multiplexed-readout assay that uses hepatocyte, a human liver primary cell, with measurements taken at 24 hours after chemical dosing in a 96-well plate.CLD_UGT1A1_24hr is one of 16 assay component(s) measured or calculated from the CLD_24hr assay. It is designed to make measurements of mRNA induction, a form of inducible reporter, as detected with chemiluminescence signals by Quantitative Nuclease Protection Assay (qNPA) technology.Data from the assay component CLD_UGT1A1_24hr was analyzed at the endpoint, CLD_UGT1A1_24hr, in the positive analysis fitting direction relative to DMSO as the negative control and baseline of activity. Using a type of inducible reporter, gain-of-signal activity can be used to understand changes in the reporter gene as they relate to the gene UGT1A1. Furthermore, this assay endpoint can be referred to as a primary readout. To generalize the intended target to other relatable targets, this assay endpoint is annotated to the transferase intended target family, where subfamily is glucuronosyltransferase.
# Human hepatocyte cultures were treated daily for two consecutive days with fresh dosing solutions containing appropriate concentrations of the 320 ToxCast chemicals (chemical identities were blinded to CellzDirect and other ToxCast collaborators), vehicle control (0.2% DMSO), and positive control inducers as summarized in Table 1. Due to the large number of treatment groups and chemicals examined, the ToxCast chemicals were divided into two groups (spanning two independent cultures of hepatocytes from separate donor preparations (Hu778: ToxCast plates 1 and 2; Hu776: ToxCast plates 3 and 4). Each preparation of human hepatocyte cultures was treated with respective vehicle control, medium only control, set of six positive controls/reference chemicals for the five hepatic receptor pathways, and a subset of eight of the ToxCast chemicals (indoxacarb, pyrithiobac-sodium, norflurazon, cyhalofop-butyl, methomyl, thiram, acetochlor, and propiconazole). These replicate data, coupled with internal replicates designed within the blinded ToxCast chemical library, provided additional data to evaluate interindividual differences between hepatocyte preparations and their potential impact on chemical profiles.Cell morphology and integrity were evaluated using phase-contrast microscopy as an indicator of hepatocyte cell health (Tyson & Green, 1987). Cultures for each treatment group (i.e., media, vehicle [0.2% DMSO], positive control inducers [multiple concentrations], and the ToxCast chemicals [multiple concentrations]) were observed and cell morphology was assessed relative to vehicle control cultures at each harvest time point (0, 6, 24, or 48 h). […] Images were evaluated at the conclusion of the study to assess changes in cell integrity and account for the effects of chemical exposure on uncharacteristic changes in concentration-dependent gene expression profiles. The results from these determinations of apparent cytotoxicity were annotated (yes/no) alongside the corresponding qNPA data for reference.At the conclusion of each treatment period, hepatocyte cultures (96-well) were washed with 1 volume of HBSS, lysed by addition of 25 ul ArrayPlate lysis buffer (HTG, Tucson, AZ), and 70 ul/well of Denaturation Oil, denatured by incubation at 95C for 10 min, and frozen at approximately -70C until analysis by nuclease protection assay (qNPA) (Roberts et al., 2007). For qNPA analysis, cell lysates were thawed at 50C for approximately 30 min, qNPA probes were added, and samples were incubated at 95C for 10 min to begin the detection process by denaturing the target RNA, dissociating the duplexes and secondary structure hybridization. At the conclusion of the hybridization period, S1 nuclease reagent was added to each sample to digest all nonprotected nucleotides at 50C for 60-90 min. […]
SMILES,outcome,AC50
CCCN(CCC)C(=O)SCC,inactive,
COC(=O)c1c(Cl)nn(C)c1S(=O)(=O)NC(=O)Nc1nc(OC)cc(OC)n1,inactive,
CCOC(=O)C(C)Oc1ccc(Oc2nc3ccc(Cl)cc3o2)cc1 (stereo not given),inactive,
c1ccc(Nc2ccccc2)cc1,inactive,
COc1c(Cl)ccc(Cl)c1C(=O)O,inactive,
CCOC(=O)C(C)Oc1ccc(Oc2cnc3cc(Cl)ccc3n2)cc1 (stereo not given),inactive,
COc1nc(C)nc(NC(=O)NS(=O)(=O)c2ccccc2OCCCl)n1,inactive,
COC(=O)c1cccc(C)c1S(=O)(=O)NC(=O)Nc1nc(OCC(F)(F)F)nc(N(C)C)n1,inactive,
OB(O)O,inactive,
CCOC(=O)NCCOc1ccc(Oc2ccccc2)cc1,inactive,
CCCCOCCOCCOCc1cc2c(cc1CCC)OCO2,inactive,
COC(=O)c1ccccc1S(=O)(=O)NC(=O)Nc1nc(OC(F)F)cc(OC(F)F)n1,inactive,
CCSC(=O)N(CC(C)C)CC(C)C,inactive,
CCCCCOC(=O)COc1cc(N2C(=O)C3=C(CCCC3)C2=O)c(F)cc1Cl,inactive,
COC(=O)c1ccc(I)cc1S(=O)(=O)NC(=O)Nc1nc(C)nc(OC)n1,inactive,
C=CCOC(Cn1ccnc1)c1ccc(Cl)cc1Cl (stereo not given),inactive,
CCNc1nc(N)nc(Cl)n1,inactive,
CCC(C)OC(=O)N1CCCCC1CCO (stereo not given),inactive,
CN(C)C(=O)Nc1ccc(Cl)c(Cl)c1,inactive,
CCCCOC(=O)[C@@H](C)Oc1ccc(Oc2ccc(C(F)(F)F)cn2)cc1,inactive,

SMILES,outcome,AC50
CCCCC(CC)COC(=O)c1ccccc1C(=O)O (stereo not given),inactive,
CSC(=O)c1cccc2nnsc12,inactive,
CCOC(=O)COc1cc(-n2ncc(C(F)(F)F)c(C)c2=O)c(F)cc1Cl,inactive,
COC(=O)c1ccccc1C(=O)O,inactive,
CC(C)(c1ccc(O)cc1)c1ccc(O)cc1,inactive,
CCC(O)=C1C(=O)CC(C(=O)O)CC1=O (stereo not given),inactive,
CCCCOC(=O)C(C)Oc1ccc(Oc2ccc(C(F)(F)F)cn2)cc1 (stereo not given),,20 µM (active)
COC(=O)CSc1cc(N=c2sc(=O)n3n2CCCC3)c(F)cc1Cl,,3.17 µM (active)
CC1(C)C(C=C(Cl)Cl)C1C(=O)OCc1cccc(Oc2ccccc2)c1 (stereo not given),inactive,
N#CSCSc1nc2ccccc2s1,inactive,
CC(C)(C)[C@@H](O)[C@@H](Cc1ccc(Cl)cc1)n1cncn1,inactive,
C#CCOC(=O)[C@@H](C)Oc1ccc(Oc2ncc(Cl)cc2F)cc1,inactive,
CCCOC(=O)NCCCN(C)C,inactive,
CCCCCCC(C)OC(=O)COc1nc(F)c(Cl)c(N)c1Cl (stereo not given),inactive,
CCCCC(CC)CN1C(=O)C2C3C=CC(C3)C2C1=O (stereo not given),inactive,
CCN(CC)C(=O)c1cccc(C)c1,inactive,
O=C(O)C1(C(=O)Nc2ccc(Cl)cc2Cl)CC1,,20 µM (active)
Cc1nn(C)c(Oc2ccccc2)c1C=NOCc1ccc(C(=O)OC(C)(C)C)cc1,inactive,
CCCN(CCC)c1c([N+](=O)[O-])cc(C(F)(F)F)c(N)c1[N+](=O)[O-],,8.82 µM (active)
Oc1ccc(C(c2ccc(O)cc2)C(Cl)(Cl)Cl)cc1,inactive,
